The record followed here is PubChem BioAssay AID720504 (National Center for Advancing Translational Sciences (NCATS), 2013).

Structures are written as SMILES. Hit rate of the full screen: of about 360,000 compounds, about 10,000 (2.8%) were called active. Roughly 4% stayed inconclusive and do not appear here. The call rests on the fitted dose curve; in most records, active means well fitted inhibition curve with a large enough effect; inconclusive means small, poorly fitted or top-dose-only effect; inactive means flat fitted curve, though single readings scatter. What follows is part of a selection rich in actives, with near analogues and random picks from the rest.
On the % scale 0 is the no-effect control and ±100 the full control effect; potency means the concentration at half of the fitted maximal effect.

The test deals with Serine/threonine-protein kinase PLK1 (Homo sapiens) (UniProt P53350). Description: qHTS for Inhibitors of PLK1-PDB (polo-like kinase 1 - polo-box domain): Primary Screen. Further: nearly all actives have a fitted effect of over 65% in size. On max response, negative = inhibition: series mostly up to about 57 µM. The following applies: Plk1 PBD binding of FITC phosphopeptide, fluorescence polarization. (In general: Quantitative high-throughput screening tests each substance at several concentrations.)
Serine/threonine-protein kinase PLK1 (Homo sapiens), sequence (P53350 whole entry, looked up, the tested form may be a part): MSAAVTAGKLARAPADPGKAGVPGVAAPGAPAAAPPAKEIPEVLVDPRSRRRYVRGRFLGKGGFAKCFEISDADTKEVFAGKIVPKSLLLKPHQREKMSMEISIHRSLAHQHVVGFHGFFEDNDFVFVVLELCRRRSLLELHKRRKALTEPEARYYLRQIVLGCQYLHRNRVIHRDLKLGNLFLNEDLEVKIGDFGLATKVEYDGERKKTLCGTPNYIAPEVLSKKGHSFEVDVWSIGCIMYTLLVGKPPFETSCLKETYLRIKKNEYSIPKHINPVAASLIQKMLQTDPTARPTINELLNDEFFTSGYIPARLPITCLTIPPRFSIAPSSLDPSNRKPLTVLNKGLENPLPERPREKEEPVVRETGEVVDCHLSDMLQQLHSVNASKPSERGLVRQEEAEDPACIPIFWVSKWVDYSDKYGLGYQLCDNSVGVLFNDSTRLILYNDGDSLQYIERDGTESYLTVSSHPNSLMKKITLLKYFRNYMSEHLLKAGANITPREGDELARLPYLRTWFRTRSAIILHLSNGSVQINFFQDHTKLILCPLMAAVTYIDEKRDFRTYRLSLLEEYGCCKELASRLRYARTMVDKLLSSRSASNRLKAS
`COc1ccccc1-n1cn[nH]c1=S`: the max response, negative = inhibition is -29.4% (inactive). For the molecule `Cc1cc(C(=O)COC(=O)c2cccs2)c(C)n1-c1c(C)n(C)n(-c2ccccc2)c1=O`, the Potency was 29.9 µM (active).

For the molecule `Cc1nc2c(OCc3cccc(Cl)c3)cccn2c1N(C)CC1CC1`, the max response, negative = inhibition was -10.4% (inactive). `O=C(c1ccc(C(F)(F)F)cc1)N1CCC(=O)N([C@H](COCc2ccccc2)Cc2ccccc2)CC1`: the max response, negative = inhibition is -8.35% (inactive). On the same count and under the same terms, to `CN(Cc1cn(Cc2ccc(C(F)(F)F)cc2)nn1)C1CN(Cc2cn(Cc3ccc(C(F)(F)F)cc3)nn2)S(=O)(=O)C1` (stereo not given) belongs -2.76% (inactive). For `O=C(OCc1cn([C@H]2C[C@H](c3ccccc3)N(C(=O)c3cccs3)C[C@@H]2O)nn1)c1ccccc1`, the max response, negative = inhibition was -2.46% (inactive). Still for that read-out and setting: to `CC(=O)Nc1cccc(Nc2ccc(C#N)cc2)c1` belongs 0.998% (inactive); to `O=C(Nc1ccc(Cl)cc1)c1csc([C@@H]2O[C@H](CO)[C@H](O)[C@H](O)[C@H]2O)n1`, 2.4% (inactive); to `CCn1c(COc2ccc(OC)cc2)nnc1SCC(=O)Nc1cc(OC)ccc1OC`, -3.02% (inactive).

Regarding `OCCN1CCN(C(=S)c2ccc(-c3ccccc3)cc2)CC1`, the Potency was 4.74 µM (active).

As for `CCOC(=O)c1c(N)sc2c1CCCC2=O`, the max response, negative = inhibition was -6.68% (inactive). Still for that read-out and setting: then `Cc1ccc(N2CCN(C(=O)c3cccs3)CC2)c(C)c1`, with -4.91% (inactive).

As for `O=C(c1cccc(F)c1)N1CCN(c2ccc([N+](=O)[O-])c(N3CCCCC3)c2)CC1`, the max response, negative = inhibition is -8.34% (inactive). On to `COc1cc(C(=O)NCc2ccncc2)cc(Br)c1OCc1ccccc1`, for which the max response, negative = inhibition is -15.6% (inactive). Consider `CC1(Cc2ccccc2C#N)C(=O)Nc2ccc(-c3ccc4[nH]ccc4c3)cc21` (stereo not given), for which the max response, negative = inhibition was 2.71% (inactive). Same read-out and setting: then `N#Cc1cccc(NC(=O)c2cc(C3CCCCN3C(=O)CCc3ccccc3)on2)c1` (stereo not given), with 4.56% (inactive); and `COc1cc(/C=N/NC(=S)Nc2cccnc2)cc(OC)c1O`, with -21% (inactive). The same measure, in the same setting: to `CCOP(=O)(OCC)C(Cc1ccccc1)N=C(c1ccccc1)c1ccccc1` (stereo not given) belongs -2.76% (inactive). Still for that read-out and setting: then `O=C(O)c1ccccc1Cc1ccc(F)c2ccccc12`, with -10.5% (inactive); and `O=C(Nc1n[nH]c(C(F)(F)F)n1)c1cccs1`, with -23.4% (inactive). Regarding `CCCNC(=O)C1(C)CCN(C(=O)c2cc(F)ccc2C)C1` (stereo not given), the max response, negative = inhibition is -7.98% (inactive). The same measure, in the same setting: to `COc1ccc(-c2cc(C(=O)N3CCN(c4ccc(F)cc4)CC3)no2)cc1` belongs -9.29% (inactive). Consider `O=C(CN1CCN(c2ccccn2)CC1)Nc1ccc(Br)cc1`, for which the max response, negative = inhibition is -15.1% (inactive).

For `O=c1[nH]c2ccccc2n2c(-c3ccccc3)nnc12`, the Potency is 0.947 µM (active). Turning to `CCn1c(Cc2cccs2)nnc1SCC(=O)c1ccc(C)cc1`, the Potency was 16.8 µM (active). The same measure, in the same setting: to `Cc1cc(C(=O)OCC(=O)Nc2nccs2)c2ccccc2n1` belongs 3.36 µM (active). As for `CCNC(=O)C1(C)CCCN(C(=O)c2c(C)noc2C)C1` (stereo not given), the max response, negative = inhibition was -0.543% (inactive). For the molecule `Cn1sc(=O)c2cc(S(=O)(=O)NC3CC3)ccc21`, the Potency was 2.12 µM (active). For the molecule `CC(=O)Nc1ccc(-c2ccnc3c2CC(C(=O)NC(C)C)O3)cc1` (stereo not given), the max response, negative = inhibition was -3.44% (inactive).

For the molecule `COc1ccc2nc(N3C(=O)C(O)=C(C(=O)c4ccco4)C3c3ccco3)sc2c1` (stereo not given), the max response, negative = inhibition is -16.7% (inactive). `O=[N+]([O-])c1cc(Cl)cc(/C=N/NC(=S)Nc2cc(S(=O)(=O)N3CCOCC3)ccc2Cl)c1O`: the Potency is 10.6 µM (active).

On to `CSc1nc(C)cc(SC(C(C)=O)C(=O)Nc2ccccc2)n1` (stereo not given), for which the Potency is 26.7 µM (active). On to `Cc1ccc([C@H]2N[C@]3(CCCN(Cc4ccccc4)C3=O)[C@H]3C(=O)N(Cc4ccccc4)C(=O)[C@@H]23)cc1`, for which the max response, negative = inhibition was 5.77% (inactive). Same read-out and setting: to `COc1ccc(C(=O)NCC2CCCO2)cc1S(=O)(=O)NCc1ccc(Cl)cc1` (stereo not given) belongs -11.7% (inactive). On to `Cc1ccc(C(=O)N/C(=C\c2ccc(F)cc2)C(=O)NCCN2CCOCC2)cc1`, for which the max response, negative = inhibition is -16.1% (inactive). Still for that read-out and setting: to `O=C(CSc1ncn[nH]1)Nc1ccc(Br)cc1Br` belongs -1.62% (inactive); to `CCN(C(=O)COC(=O)Cc1c(F)cccc1Cl)c1c(N)n(Cc2ccccc2)c(=O)[nH]c1=O`, 4.8% (inactive). The same measure, in the same setting: to `COCCNc1nc(Nc2ccccc2Cl)c2sc(-c3ccccc3)cc2n1` belongs -12.6% (inactive).

As to `Cc1cccc(NC(=O)CN2CCCN(S(=O)(=O)c3ccc(Br)s3)CC2)c1`, the Potency is 21.2 µM (active). As for `Cc1ccc(Cn2cc(CN3CC(N4CCN(C)CC4)CS3(=O)=O)nn2)cc1` (stereo not given), the max response, negative = inhibition was -1.82% (inactive).

For the molecule `CC1CCN(C(=O)c2ccc3c(c2)NC(=O)CN3)CC1`, the max response, negative = inhibition was 62.7% (inactive).

On to `Cc1ccc(NC(=O)Cn2sc3ccccc3c2=O)cc1`, for which the Potency was 2.38 µM (active). Turning to `C#CCOc1ccccc1/C=C1/C(=O)ON=C1C`, the Potency is 2.38 µM (active). For the molecule `Nc1[nH]c(C(=O)c2ccccc2)c(-c2ccc(Br)cc2)c1C(=O)NC1CC1`, the max response, negative = inhibition is -9.8% (inactive). On to `COc1ccccc1CNC(=O)c1cc(-c2cc(Cl)ccc2C)n[nH]1`, for which the max response, negative = inhibition is 0.345% (inactive).

With `CN1CCN(C(=O)Cn2c(C(F)(F)F)nc3ccccc32)CC1`, the max response, negative = inhibition is -6.38% (inactive). Still for that read-out and setting: to `O=C(NCCC1=CCCCC1)c1ccc(-n2cncn2)cc1` belongs 7.38% (inactive). Turning to `CC1=C(C(=O)N(C(C)C)C(C)C)CC(CC(=O)NCCCCc2ccccc2)C(=O)N1CCC1=CCCCC1` (stereo not given), the max response, negative = inhibition was 1.49% (inactive). Turning to `O=[N+]([O-])c1cc(S(=O)(=O)Nc2cccc(Cl)c2)ccc1N=Nc1c(O)[nH]c2ccccc12`, the Potency is 84.4 µM (active).

For the molecule `Cc1ccc(C(=O)N2CCCc3ccccc32)c(Cl)c1`, the max response, negative = inhibition was 3.98% (inactive). As for `CN(Cc1ccccc1F)c1cc2c(c3c1ccn3C)C1CCC2O1` (stereo not given), the max response, negative = inhibition was -4.37% (inactive). Same read-out and setting: then `CCC(CC)C(C(=O)NC1CCCC1)N1CCN(c2cc(C)nc3ccccc23)CC1` (stereo not given), with -1.11% (inactive). On the same count and under the same terms, then `CC(C)n1c(=S)[nH]c2cc(C(F)(F)F)ccc21`, with -24.5% (inactive). Take `CC(C)Oc1cc(F)ccc1-c1cc(C(=O)Nc2ccc(F)cc2)[nH]n1`: the max response, negative = inhibition is -4.13% (inactive). Still for that read-out and setting: then `O=C(NNS(=O)(=O)c1ccc(F)cc1)c1cnccn1`, with -1.36% (inactive); and `CCCCCc1c(-c2ccc(OC)c(OC)c2)ncn1CCc1ccccc1OC`, with -4.35% (inactive); and `Nc1cc(=O)n(Cc2ccccc2)c(=O)n1Cc1ccccc1`, with -11.9% (inactive).

Consider `COc1ccc([C@H]2CC(=O)C=C(c3ccc(CO)cc3)C2)cc1`, for which the Potency is 23.8 µM (active).

Consider `O=C(O)CCCC(=O)N1N=C(c2ccco2)CC1c1ccco1` (stereo not given), for which the max response, negative = inhibition is -14% (inactive). On to `CCCCn1nnnc1C(c1cc2ccccc2o1)N(C)Cc1ccc(Cl)c(Cl)c1` (stereo not given), for which the max response, negative = inhibition is 5.97% (inactive).

For `COc1ccc2c(c1)C(=C(C#N)C#N)C(=O)N2CCc1ccccc1`, the Potency is 2.67 µM (active).

In the case of `Cc1ccc(NC(=O)NC(=O)N(C2CCCCC2)S(=O)(=O)c2ccccc2)cc1`, the Potency was 29.9 µM (active).

For the molecule `COc1ccc(S(=O)(=O)N2CCC(C(=O)NCCC(=O)Nc3ccccc3OC)CC2)cc1`, the max response, negative = inhibition was 2.5% (inactive). With `CCn1c(CNC(=O)c2ccccc2)nnc1SCC(=O)N1CCN(c2ccccc2)CC1`, the max response, negative = inhibition was -1.21% (inactive). Same read-out and setting: to `c1ccc(Cn2nnc3c(NCC4CC4)ncnc32)cc1` belongs -24.2% (inactive). On to `Cc1ccc(S(=O)(=O)N[C@H]2CCC[C@@H]2O)cc1`, for which the max response, negative = inhibition was -13.6% (inactive). On the same count and under the same terms, then `CNc1cc(-c2c(OC)cccc2OC)ncn1`, with -6.78% (inactive). Same read-out and setting: then `Cc1ccccc1-c1n[nH]c(=S)n1/N=C/c1ccc(-c2ccccc2Br)o1`, with -17.2% (inactive); and `Cc1ccnc(NS(=O)(=O)c2ccc(NC(=O)c3oc4ccccc4c3C)cc2)n1`, with -5.87% (inactive). Regarding `CC1=NN(C(N)=S)C(=O)C1N=Nc1cc(Cl)ccc1Cl` (stereo not given), the Potency was 26.7 µM (active). In the case of `CC1=NN(C(=O)c2ccc(Br)cc2)C(O)(c2ccccc2)C1` (stereo not given), the max response, negative = inhibition was -4.08% (inactive).

Take `COc1ccc(C2CC(c3cccs3)=NN2C(=O)CCC(=O)O)cc1OC` (stereo not given): the Potency was 23.8 µM (active). On to `CCOCCC(=O)Nc1ccc2c(c1)c(=O)n(C)n2-c1ccc2ccccc2c1`, for which the max response, negative = inhibition was -3.07% (inactive). Still for that read-out and setting: to `CCc1nc2c(OCCOc3ccc(F)cc3)cccn2c1N(C)C(=O)c1ccccc1F` belongs -3.7% (inactive). Take `CCCNC(=O)c1cc(C2CCCCN2S(=O)(=O)c2ccc(C#N)cc2)on1` (stereo not given): the max response, negative = inhibition is 6.75% (inactive). On the same count and under the same terms, then `COc1ccc(S(=O)(=O)N[C@@H]2C=C[C@@H](CC(=O)N3CCc4ccccc4C3)O[C@@H]2CO)cc1`, with -0.456% (inactive). On the same count and under the same terms, to `O=C1NC(c2ccc(-c3ccccc3[N+](=O)[O-])o2)C(C(=O)c2ccc(Cl)cc2)C(O)(C(F)(F)F)N1` (stereo not given) belongs -5.49% (inactive). Same read-out and setting: to `COc1cncc(-c2cnc3sc(NCCc4ccccn4)nn23)c1` belongs -12.3% (inactive).

Consider `Cc1nnc(Sc2nc3c(c(=O)[nH]c(=O)n3C)n2Cc2ccccc2)s1`, for which the max response, negative = inhibition is 0.479% (inactive). With `O=C(CSC1=NCCS1)Nc1nc(-c2ccccc2)cs1`, the max response, negative = inhibition is -11.4% (inactive). Still for that read-out and setting: to `CC(C)C[C@H]1CNC(=O)C(=O)N1C[C@H]1CCCN1C[C@H](Cc1ccc(O)cc1)N1C[C@H](CC(C)C)N(CC2CCCCCC2)C(=O)C1=O` belongs -0.278% (inactive). Turning to `CC1(C(=O)Nc2cccc3c2CCCC3)CCN1C(=O)CCc1ccc(Cl)cc1Cl` (stereo not given), the max response, negative = inhibition was 0.165% (inactive). Turning to `Cc1ccc(Cl)c(OCC(=O)NN2CCN(C)CC2)c1`, the Potency was 23.8 µM (active). Regarding `COc1ccc(S(=O)(=O)N2CCCCC2c2cc(C(=O)NCc3ccc(F)cc3)no2)cc1` (stereo not given), the max response, negative = inhibition was 4.51% (inactive). With `CCOC(=O)COc1nc(C)cc(C(F)(F)F)c1C#N`, the max response, negative = inhibition is -6.94% (inactive).
